# According to PubChem BioAssay (NCI):
# The panel holds about 79,000 compounds, 15% with a hit somewhere; the sample as a whole holds those more often. A number with no mark means an inactive call. Active and inactive are the calls of the source. Cut-off read from the data, not from the text of the source: active = growth inhibition above about 70%; inactive = the rest.
# Assay: NCI Yeast Anticancer Drug Screen. Data for the rad50 strain (AID 155);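 note: 0% = growth of vehicle-only cultures of the same strain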
# Details: S. cerevisiae rad50 strain growth inhibition; at 50.0 µM (retest, dose inferred, filed as 5.0); active compounds read high
# Summary of the method: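 Cells are treated with compound, grown, and their growth is then scored against vehicle-only cultures of the same repair-deficient yeast strain.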
row,Structure (SMILES),growth inhibition
1,CCOc1ccccc1/C=C1\NC(=O)N(/C=C2\C(=O)Oc3ccccc3C2=O)C1=O,96% (active)
2,CC(NNC(=S)N1CCCC1)c1ccc2ccccc2n1 (stereo not given),96% (active)
3,N#Cc1c(-c2ccc(Cl)cc2)c(C#N)c(=O)n(NS(=O)(=O)c2ccccc2)c1S,83% (active)
4,CC(C)/C=C1\CCOC1=O,9%
5,c1ccc(Nc2nnc3nc(-c4ccccc4)c(-c4ccccc4)nn23)cc1,60%
6,O=C(NC(c1ccccc1)N1CCOCC1)c1ccccc1 (stereo not given),-1%
7,N[C@@H]1CCCC[C@@H]1N.O=C([O-])CN(CP(=O)([O-])[O-])CP(=O)([O-])[O-].[Pt+2],89% (active)
8,C/C=C\C(/C=C/C)(C(=O)OCCN(C)C)C(/C=C\C)(/C=C/C)C(=O)OCCN(C)C (stereo not given),97% (active)
9,COc1ccc(CCNC(=S)/N=C\C(C(=O)c2ccccc2)=C(\O)c2ccccc2)cc1OC,95% (active)
10,Cc1ccccc1C1SCc2nc3ccccc3n21 (stereo not given),-7%
11,O=C(Nc1ccc(Cl)cc1)Nc1nnc(/C=C/c2ccc(Cl)c(Cl)c2)o1,-4%
12,Cc1c(CCCl)c(N=[N+]=[N-])n2c(nc3ccccc32)c1C#N,46%
13,O=C(OCCCC(C(=O)c1ccccc1)=P(c1ccccc1)(c1ccccc1)c1ccccc1)c1ccccc1,99% (active)
14,O=C(c1ccccc1)c1ccc(Cl)cc1,-16%
15,O=C1C(C(O)(C(F)(F)Cl)C(F)(F)Cl)CCCC1C(O)(C(F)(F)Cl)C(F)(F)Cl (stereo not given),99% (active)
16,CCN(CC)C(=S)N=Nc1c(O)[nH]c2ccccc12,99% (active)
17,c1csc(-c2nnc(C34CC5CC(CC(C5)C3)C4)o2)c1,93% (active)
18,C/C(O)=C(/C=N/C(=S)Nc1ccc(S(N)(=O)=O)cc1)C(=O)Nc1ccccc1C,18%
19,CC(C)(Oc1ccc(-c2cccc3ccccc23)cc1)C(=O)O,42%
20,CCc1scc(C)[n+]1CC(=O)c1cccc([N+](=O)[O-])c1,15%

row,Structure (SMILES),growth inhibition
1,O=C1CCC(C(c2ccccc2)(c2ccccc2)c2ccccc2)CC1=O (stereo not given),99% (active)
2,Clc1ccc(C2SCc3nc4ccccc4n32)cc1Cl (stereo not given),95% (active)
3,OC(CBr)c1c(Br)ccc2ccccc12 (stereo not given),65%
4,O=C1OC(c2cccc(Cl)c2)Sc2ccccc21 (stereo not given),86% (active)
5,c1ccc(N2CCN(c3ccccc3)C2Cc2c[nH]c3ccccc23)cc1,98% (active)
6,CC(=O)c1sc(Nc2ccc(Cl)c(Cl)c2)nc1C,35%
7,Cc1ncn(-c2ccccc2O)c1C,7%
8,C[n+]1c(/C=C/c2ccc(N3CCCC3)cc2)sc2ccccc21,98% (active)
9,COc1ccc(-c2c(C#N)c(S)n(NS(=O)(=O)c3ccc(C)cc3)c(=O)c2C#N)cc1,89% (active)
10,N#Cc1c(-c2ccc(Cl)c(Cl)c2)c(-c2ccc(Cl)c(Cl)c2)nn(CCO)c1=O,96% (active)
11,NCc1ccc(O)c(O)c1O,78% (active)
12,C[CH2][Sn]([CH2]C)([O]C(=O)c1cc(OC)c(OC)c(OC)c1)[O][Sn]([CH2]C)([CH2]C)[O]C(=O)c1cc(OC)c(OC)c(OC)c1,79% (active)
13,C=CCNCCC1CCCCCC1,97% (active)
14,Cc1ccc(/C=C/C(=O)/C=C/c2ccc(C)o2)o1,97% (active)
15,CCCC(=O)c1cc(O)c(O)c(CN(C)Cc2cc(Cl)cc(C)c2O)c1O,91% (active)
16,COC(=O)/C(C#N)=C/c1cc(OC)c(O)cc1Br,56%
17,O=C(/C=C/c1ccccc1)CCN1CCOCC1,99% (active)
18,c1cc2c(c3c1CN(C1CCCCC1)CO3)OCN(C1CCCCC1)C2,19%
19,CSc1nc2ccccc2s1,8%
20,CC1(C)CC(=O)C(CSC(=O)c2ccccc2)=C(O)C1,17%
